Data as given in PubChem BioAssay (NCI).
About 83,000 compounds went through this panel and 20% of them were active in at least one assay; those are over-represented in the sample as a whole.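 Testing used 96-well plates and a 48-hour single-concentration exposure. Example: -40 means 40% of the starting cells died.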 Values without a mark were called inactive. Activity calls are given as the source filed them.

test system: UACC-62 melanoma; experiment: NCI-60 one-dose screen, 48 h (100 = growth as untreated, 0 = no growth, -100 = all killed); settings: 10 µM unless noted
Protocol: Growth inhibition of the UACC-62 human tumor cell line is measured as a screen for anti-cancer activity. Cells are grown in 96 well plates and exposed to the test compound for 48 hours. Compounds are tested at a single concentration, which is 10^-5 M for most compounds. The reported endpoint is percent growth (GI% or GIPRCNT), where numbers from 0 - 100% represent growth inhibition, and numbers from -100% - 0 represent cell death. For example, a value of 40 represents 60% growth inhibition. A value of 0 means no net growth occurred over the course of the experiment. A value of -40 indicates 40% of cells at the beginning of the experiment died by the end of the experiment. A value of -100 means all cells are dead at the end of the experiment.
NCI-60 Human Tumor Cell Lines Screen was performed using the standard one-dose NCI protocol, which is described in more detail at https://dtp.cancer.gov/discovery_development/nci-60/default.htm.
Compounds with GIPRCNT values below 10 were considered active. Activity score was based on GIPRCNT using the following formula: […]
Score is 0 for GIPRCNT values of 100 or above, 50 for GIPRCNT values of 0, and 100 for GIPRCNT values of -100.

| Structure (SMILES) | growth |
| --- | --- |
| O=C1Nc2ccccc2C2c3cccn3-c3ccccc3N12 (stereo not given) | 57.6% |
| C/C(=N\Nc1nc(C)cs1)c1cc2ccccc2o1 | 85.5% |
| CCN(CC)CCNC(=O)c1ccc(-c2nc3ccc4[nH]ncc4c3c3c2CCCC3)cc1 | 33.8% |
| CN1CCN(Cc2ccc(NC(=O)c3cncc(C#Cc4cnn5ccccc45)c3)cc2C(F)(F)F)CC1 | 13.8% |
| O=C(N/N=C/c1ccc([N+](=O)[O-])cc1)c1ccc2nc(-c3ccc(Cl)cc3)[nH]c2c1 | 43.7% |
| CC[C@H](C)[C@H](NC(=O)[C@H](CCCNC(=N)N)NC(=O)[C@H](Cc1c[nH]c2ccccc12)NC(=O)[C@@H](NC(=O)[C@H](CCCCN)NC(=O)[C@H](CCCCN)NC(=O)[C@@H](NC(=O)[C@@H](NC(=O)[C@@H](NC(=O)[C@H](CCCCN)NC(=O)[C@H](Cc1ccccc1)NC(=O)[C@H](CCCCN)NC(=O)[C@H](CCCCN)NC(=O)[C@H](Cc1ccccc1)NC(=O)[C@@H](NC(=O)[C@@H](N)CCCCN)[C@@H](C)CC)[C@@H](C)O)[C@@H](C)CC)[C@@H](C)CC)C(C)C)C(=O)N[C@@H](Cc1ccccc1)C(=O)NCC(=O)N[C@@H](CCCNC(=N)N)C(=O)N[C@@H](Cc1ccccc1)C(N)=O | -65.7% (active) |
| CCCCCSB(SCCCCC)c1ccccc1 | 105% |
| CC(C)c1ccc(C(=O)Nc2sc3cc(O)ccc3c2C#N)cc1 | 18% |
| CC(C)CN1CC(C(=O)Nc2ccc3c(c2)-c2ccccc2C3)CC1=O (stereo not given) | 47.3% [50 µM] |
| COc1ccc(Nc2ncccc2NC(=O)c2cn(Cc3cccc(Oc4ccccc4)c3)nn2)cc1OC | 57.5% |
| CC1(C)CC2=C3C=C[C@@H]4[C@@]5(C)CC[C@H](O)C(C)(C)[C@@H]5CC[C@@]4(C)[C@]3(C)CC[C@@]2(C(=O)O)CC1=O | 53.6% |
| COCC[C@H]1CCC/C=C/[C@@H]2C[C@H](O)C[C@H]2[C@H](O)/C=C/C(=O)O1 | 21.7% |
| CCCCCCCCCCCCCCCCCCOc1ccccc1CC(=O)OCC[N+]1(C)CCOCC1 | 60.8% |
| C=C(c1ccc(C(=O)O)cn1)c1cc2c(cc1C)C(C)(C)CCC2(C)C | 94.3% |
| CC(=O)c1cc(-c2ccccc2N)n(-c2ccc3c(c2)OCO3)c1C | 25.3% |
| CCOC(=O)c1c(NC(=O)c2ccc(OC)cc2)sc2c(CN(C)C)c(O)ccc12 | 95.7% |
| Cc1ccc(O)c(NC(=O)c2ccc(CNc3ccnc(C(F)(F)F)c3)cc2)c1 | 13.9% |
| Cn1cc(-c2ccc3cc(-c4ccc(CC(=O)Nc5cc(C(C)(C)C)on5)cc4)cnc3c2)cn1 | 10.8% |
| COc1cc2cc(Oc3ccc(NC(=O)Nc4ccccc4)cc3)c(C)nc2cc1OCCN1CCCCC1 | 95.4% |
| COc1cc(-c2nc(NC(C)=O)sc2-c2ccnc(NCCNS(=O)(=O)c3ccccc3)n2)ccc1Cl | 23% |

| Structure (SMILES) | growth |
| --- | --- |
| COc1ccc2nc3cc(Cl)ccc3c(NCCN)c2c1 | -71.2% (active) |
| CN(C)Cc1ccc(C(=O)Nc2ccc3ncnc(Nc4ccc(Oc5cccc(F)c5)c(Cl)c4)c3c2)cc1 | -20.1% (active) |
| O=C(CN1C(=O)NC2NC(=O)NC21)N/N=C/c1ccc(Cl)cc1Cl (stereo not given) | 99% |
| COc1cc(/C=C\c2cc(/C=C\c3ccc(O)c(OC)c3)n(C(=O)CNc3ccc(Cl)cc3)n2)ccc1O | 10.9% |
| Cc1ccc(N=Nc2c(N)nn(-c3ccccc3)c2N)cc1 | 31.5% |
| CC(C)c1ccc(-n2c(=S)[nH]c3sc4c(c3c2=O)CCC(=O)C4)cc1 | 24.5% |
| O=C1/C(=C/c2ccc(C(F)(F)F)cc2)COc2ccc(O)cc21 | 80.2% |
| Cc1nn(-c2ccccc2)c(/N=C/N(C)C)c1/C=C/C(=O)c1ccc(Cl)cc1 | 88.3% |
| O=C(CCCCNC(=O)c1cc(=O)c(O)co1)Nc1ccccc1 | 90.1% |
| C#CCOc1cccc(-c2ncc3cc(NC(=O)CCl)ccc3n2)c1 | -6.06% (active) |
| O=C(CN1CCN(c2cc3c(cc2F)c(=O)c(C(=O)O)cn3C2CC2)CC1)N/N=C/c1ccncc1 | 95.7% |
| N#Cc1c(-c2ccccc2)cc(-c2ccccc2)n(CCCC(=O)NO)c1=O | 9.37% (active) |
| O=C1NC(=C(Cl)Cl)/C(=N/S(=O)(=O)N2CCCCC2)N1 | 46.6% |
| CN1CCN(CCCOC(=O)c2c3c(n4ccccc24)C(=O)c2ncccc2C3=O)CC1 | -48.8% (active) |
| O=c1[nH]c(-c2ccc(Cl)cc2)cn1-c1ccc(-n2cc(-c3ccc(Cl)cc3)[nH]c2=O)cc1 | 87.5% |
| NC(=S)N/N=C/c1cn(-c2ccccc2)nc1-c1cc2ccccc2oc1=O | 34.2% |
| C=CCCC(=O)N1C=CC(=O)[C@H](O)[C@@H]1/C=C/c1ccccc1 | 27.8% [100 µM] |
| Clc1nn2c(Cn3cnc4c(NCc5ccccc5)ncnc43)nnc2c2ccccc12 | 22.4% |
| CCN(CC)CCCC(C)Nc1ccc2cc(OC)ccc2n1 (stereo not given) | 108% |
| O=C(Nc1nc(C(=O)N2CCN(C(c3ccccc3)c3ccccc3)CC2)cs1)c1ccc(NC2CCCCC2)c([N+](=O)[O-])c1 | 67.1% |
